NLRP3 yeast inh: NALP3 inflammasome inhibitors in reconstituted yeast, primary screen, luminescence, uHTS; 330,000 compounds, 0.39% hits; AID 2825, 2010; Yeast reconstituted NLRP3/ASC/caspase-1, beta-gal luminescence, 24 h; inhibition, % at 10 µM;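 active = inhibition of 50% or more; inactive = inhibition below 50%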;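 note: plate controls were induced DMSO wells for no effect and uninduced yeast grown without galactose for full effect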
TIM10 inh: growth inhibitors of isogenic TIM10 control yeast, primary screen, counter-screen for tim10-1 yeast inhibitor project, luminescence, uHTS | 330,000 compounds, 1.4% hits | S. cerevisiae TIM10 strain growth, BacTiter-Glo luminescence, 24 h | inhibition, % at 10 µM;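 active = inhibition of 40% or more at the single tested concentration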;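 note: wild-type TIM10 isogenic control strain grown at permissive 25 °C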
tim23-1 inh: growth inhibitors of tim23-1 mutant yeast, primary screen, luminescence, uHTS | 330,000 compounds, 1.3% hits | AID 463212, 2010 | inhibition, % at 20 µM | S. cerevisiae tim23-1 growth, BacTiter-Glo luminescence, 24 h;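 active = growth inhibition of the mutant yeast at or above 50%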;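 note: temperature-sensitive mutant grown at 25 °C; plate controls were DMSO-treated mutant yeast for no effect and medium wells lacking yeast for full effect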
NALP1 inh: NALP1 inflammasome inhibitors in reconstituted yeast, colorimetric, S. cerevisiae, triplicate retest. inhibition, % at 10 µM. AID 2071, 2009. S. cerevisiae NALP1/ASC/caspase-1 growth, X-gal OD620, 72 h. 280,000 compounds, 0.61% hits; in the data active = inhibition mostly above about 24%, no sharp cut-off; inactive = mostly below about 32%
tim10-1 inh: growth inhibitors of tim10-1 mutant yeast, primary screen, luminescence, uHTS. inhibition, % at 20 µM. S. cerevisiae tim10-1 ts strain growth, BacTiter-Glo, 24 h. 330,000 compounds, 2.2% hits;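 active = inhibition of at least 40%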;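 note: mutant grown at 25 °C; 0% = DMSO wells with yeast and 100% = wells holding no yeast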
NALP3 yeast conf: NALP3 inhibitors retested in yeast, confirmation, luminescence, single concentration | shares compounds with NLRP3 yeast inh | yeast expressing human NALP3 | inhibition, % at 10 µM | 1,300 compounds, 81% hits | AID 435006, 2010; in the data active = inhibition above about 48%
tim10-1 confirm: growth inhibitors of tim10-1 mutant yeast, confirmation, single concentration, luminescence, S. cerevisiae; shares compounds with tim10-1 inh; S. cerevisiae tim10-1 ts strain growth, BacTiter-Glo, 24 h; inhibition, % at 20 µM; 7,400 compounds, 56% hits; AID 463213, 2010;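 active = inhibition of yeast growth at or above a set limit in either of two repeat tests at 20 µM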;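 note: tim10-1 mutant grown at permissive 25 °C to find synthetic lethal compounds; 0% = DMSO yeast wells and 100% = medium wells without yeast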
tim10 confirm: growth inhibitors of wild-type TIM10 yeast, confirmation, counter-screen for tim10-1 synthetic lethality project, single concentration, luminescence, S. cerevisiae. shares compounds with TIM10 inh. S. cerevisiae tim10 strain growth, BacTiter-Glo luminescence, 24 h. inhibition, % at 10 µM. 4,600 compounds, 63% hits;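 active = inhibition of yeast growth at or above a set limit in either of two replicates at 10 µM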;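 note: this counterscreen used the strain with wild-type TIM10; 0% = yeast with DMSO and 100% = medium wells lacking yeast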
tim23-1 conf: tim23-1 mutant yeast growth inhibitors, confirmation, luminescence, single concentration; shares compounds with tim23-1 inh; S. cerevisiae tim23-1 growth, BacTiter-Glo luminescence, 24 h; inhibition, % at 20 µM; 4,400 compounds, 83% hits;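 active = inhibition above about 39% in either of two replicate wells at 20 µM, limit read from the data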;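 note: temperature-sensitive tim23-1 mutant grown at 25 °C; 0% = DMSO wells with yeast and 100% = medium wells without yeast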
Active calls of the source: *. An excerpt weighted towards active compounds, which were near 4.1% of everything screened.

For CCCCn1c(O)c(C=NC2CC3CCC2(C)C3(C)C)c(=O)[nH]c1=O (stereo unspecified) the results were NLRP3 yeast inh 3.6, TIM10 inh 37.6, tim23-1 inh 25.0, NALP1 inh 35.1, tim10-1 inh 55.3* and tim10-1 confirm 40.0*.
For Nc1ccccc1Cl the results were NLRP3 yeast inh 5.6, TIM10 inh 2.2, tim23-1 inh -7.9 and tim10-1 inh -14.0.
`Cc1ccc(-c2cc(-c3ccc(C)cc3)[n+](-c3ccccc3)c(-c3ccc(C)cc3)c2)cc1` gave NLRP3 yeast inh 30.9, TIM10 inh 15.2, tim23-1 inh 46.6, tim10-1 inh 42.7* and tim10-1 confirm 22.7.
CN1CCN(Cc2cn(C)c3ccccc23)CC1CCO (stereo unspecified) was read as NALP1 inh 1.0.
`COC(=O)C1=C(c2c(C)noc2C)C[C@@H]2CC[C@H]1N2C(=O)NCCOc1ccc(OC)cc1` gave NLRP3 yeast inh 8.9, TIM10 inh 7.4, tim23-1 inh -10.0 and tim10-1 inh 6.1.
For CCN(CC)CCCOC(=O)C(OC(C)C)(c1ccccc1)c1ccccc1 the results were NLRP3 yeast inh 16.4, TIM10 inh 7.7, tim23-1 inh 12.2, NALP1 inh 10.3, tim10-1 inh 42.0* and tim10-1 confirm 12.2.
`Cn1c(O)c(C=NC2CC3CCC2(C)C3(C)C)c(=O)[nH]c1=O` (stereo unspecified) gave NLRP3 yeast inh 6.0, TIM10 inh 11.0, tim23-1 inh 31.3, NALP1 inh -18.6 and tim10-1 inh 26.4.
O=C(Nc1ccc(C(F)(F)F)cc1)c1cccn(Cc2ccc3c(c2)OC(F)(F)O3)c1=O was read as NLRP3 yeast inh 13.9, TIM10 inh 32.8, tim23-1 inh 11.5, NALP1 inh 11.1, tim10-1 inh 45.8* and tim10-1 confirm 21.1.
`CN(C)c1ccc(-[n+]2c(-c3ccccc3)cc(-c3ccccc3)cc2-c2ccccc2)cc1` gave NLRP3 yeast inh 13.4, TIM10 inh 33.6, tim23-1 inh 37.8, NALP1 inh 9.6, tim10-1 inh 51.8* and tim10-1 confirm 37.2*.
Screening CN[C@H]1C[C@H]2O[C@@](C)([C@H]1OC)n1c3ccccc3c3c4c(c5c6ccccc6n2c5c31)C(=O)NC4 returned NLRP3 yeast inh 97.1*, TIM10 inh 74.4*, tim23-1 inh 63.6*, NALP1 inh 92.4*, tim10-1 inh 58.0*, NALP3 yeast conf 98.7*, tim10-1 confirm 43.6*, tim10 confirm 67.4* and tim23-1 conf 69.6*.
CN1CCC(c2c[nH]c3ccccc23)C1 (stereo unspecified) was read as NLRP3 yeast inh 15.0, TIM10 inh 6.5, tim23-1 inh 16.3, NALP1 inh 21.2 and tim10-1 inh 28.1.
Screening CCOC(C(=O)OCCCN(CC)CC)(c1ccccc1)c1ccccc1 returned NLRP3 yeast inh 22.6, TIM10 inh -1.1, tim23-1 inh 4.9, NALP1 inh 16.5 and tim10-1 inh 6.9.
Cc1cc(OC(=O)CCCNC(=O)OC(C)(C)C)c2c3c(c(=O)oc2c1)CCC3 was read as NLRP3 yeast inh -14.8, TIM10 inh 29.2, tim23-1 inh 4.4, NALP1 inh 6.0 and tim10-1 inh 22.3.
For Cc1ccc(Cn2cc(C=O)c(-c3ccc(F)cc3)n2)cc1 the results were NLRP3 yeast inh 24.2, TIM10 inh 20.2, tim23-1 inh 49.3, NALP1 inh 30.0 and tim10-1 inh 28.6.
For CC1=CC(=C2C(=O)NC(=S)NC2=O)C=C(C(F)(F)F)N1CCc1ccccc1 the results were NLRP3 yeast inh 3.5, TIM10 inh -22.0, tim23-1 inh -1.3, NALP1 inh 17.7 and tim10-1 inh 4.3.
CCOC(=O)N(c1ccccc1)P1(=S)OCCO1 was read as NLRP3 yeast inh 3.7, TIM10 inh -8.9, tim23-1 inh 6.1, NALP1 inh 12.8 and tim10-1 inh -1.5.
Screening COC(=O)C1=C(c2ccccc2OCc2ccccc2)C[C@@H]2CC[C@H]1N2C(=O)NCc1cccc(C(F)(F)F)c1 returned NLRP3 yeast inh 14.8, TIM10 inh 10.9, tim23-1 inh 17.7 and tim10-1 inh 16.9.
Screening Clc1ccc(CCC(Cn2ccnc2)Sc2c(Cl)cccc2Cl)cc1 (stereo unspecified) returned NLRP3 yeast inh 20.0, TIM10 inh -63.0, tim23-1 inh -38.8 and tim10-1 inh -6.5.
`C[C@H]1[C@H](OC(=O)CCC(=O)NCc2ccc(C(=O)O)cc2)O[C@@H]2O[C@@]3(C)CC[C@H]4[C@H](C)CC[C@@H]1C24OO3` gave NLRP3 yeast inh 5.3, TIM10 inh 10.3, tim23-1 inh 21.0, NALP1 inh 18.4, tim10-1 inh 43.1* and tim10-1 confirm 20.1.
Screening O=C(CCCOc1ccc(Cl)cc1Cl)N1CCC2(CC1)OCCO2 returned NLRP3 yeast inh 18.0, TIM10 inh 24.4, tim23-1 inh 30.2, NALP1 inh -4.2, tim10-1 inh 42.4* and tim10-1 confirm 33.5*.
Screening CCN(CC)C(=O)c1ccc(NC(=S)NC(=O)CCc2ccccc2)cc1 returned NLRP3 yeast inh 4.6, TIM10 inh 22.7, tim23-1 inh 32.9, NALP1 inh 3.4, tim10-1 inh 42.1* and tim10-1 confirm 21.3.
For CC(=O)OC1C=CC2[C@H]3Cc4ccc(O)c5c4[C@@]2(CCN3C)C1O5 (stereo partly specified) the results were NLRP3 yeast inh 5.7, TIM10 inh 0.3, tim23-1 inh 13.4 and tim10-1 inh 7.9.
Screening Cc1cc(OC(=O)CCNC(=O)OC(C)(C)C)c2c3c(c(=O)oc2c1)CCC3 returned NLRP3 yeast inh -66.2, TIM10 inh 18.4, tim23-1 inh 35.1, NALP1 inh 1.3, tim10-1 inh 44.7* and tim10-1 confirm 38.8*.
